In PubChem BioAssay (NCATS):
Inconclusive results are not listed. Calls of active or inactive are those of the source. Calls come from the whole dose curve; as a rule, active = well fitted inhibition curve with a large enough effect; inconclusive = small, poorly fitted or top-dose-only effect; inactive = flat fitted curve, though single readings scatter.

How the values were obtained:
CRL-7250 = normal cell line; test: Cytotoxic Profiling of Annotated Libraries Using Quantitative High-Throughput Screening (AID 1296008); settings: Five cell lines viability, CellTiter-Glo ATP luminescence, 48-72 h; max response: active compounds read low; for max response: % is set by controls: 0 for no effect and ±100 for the full control effect
Method in brief: (§1)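 Compounds were pin-transferred onto cells and incubated 48 or 72 hr at 37 degree Celsius, 95% humidity. CellTiter-Glo was added, plates sat 10 min at room temperature, then ATP-coupled luminescence was imaged as the viability read-out.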

HaCat [1] = test: as above; settings: Five cell lines viability, CellTiter-Glo ATP luminescence, 48-72 h; max response: active compounds read low
Method in brief: as §1

KB-3-1 = test: as above; settings: Five cell lines viability, CellTiter-Glo ATP luminescence, 48-72 h; max response: active compounds read low
Method in brief: as §1

NIH3T3 = test: as above; settings: Five cell lines viability, CellTiter-Glo ATP luminescence, 48-72 h; max response: active compounds read low
Method in brief: as §1

HACAT [2] = test: qHTS assay to identify novel small-molecules to repurpose for Merkel cell carcinoma treatment (AID 1296009); settings: MCC and control cell lines, CellTiter-Glo viability, 72 h; at 44.8 µM (top of the series) unless noted
Method in brief: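 Cells exposed to NPC (8-point) and MIPE (11-point) compound dilutions for 72 hr at 37 degree celsius; viability read by CellTiter-Glo luminescence, normalized to no-cell and DMSO in-plate controls.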

Measured: max response
Note: nearly all actives have a fitted effect of over 60% in size.

C=C1CCC[C@]2(C)CC/C(=C(/CO)C(=O)OC)C[C@@H]12
inactive: CRL-7250 -7.08% | HaCat [1] | KB-3-1 -2.83% | NIH3T3 2.53% | HACAT [2]

CC(C)(C)NC(=O)[C@H]1CC[C@H]2[C@@H]3CC[C@H]4NC(=O)CC[C@]4(C)[C@H]3CC[C@]12C
inactive: CRL-7250 -10.4% | HaCat [1] | KB-3-1 -6.73% | NIH3T3 -8.88% | HACAT [2]

C=C1CC2OC(=O)C(=C)C2C(O)/C=C(\C)CCC1O (stereo not given)
inactive: CRL-7250 -0.668% | HaCat [1] | KB-3-1 5.02% | NIH3T3 -10.3% | HACAT [2]

CN1CCN(C2=Nc3ccccc3Nc3ccc(OS(=O)(=O)C(F)(F)F)cc32)CC1
inactive: CRL-7250 | HaCat [1] | KB-3-1 -4.68% | NIH3T3 | HACAT [2]

CNCCN1CCC(c2cc(CN(C)C(=O)c3cccc(Oc4ccccc4)c3)ccn2)CC1
inactive: CRL-7250 1.09% | HaCat [1] | KB-3-1 8.17% | NIH3T3 1.12% | HACAT [2] inactive [at 17.4 µM]

Cc1cc(C)c(-n2cc(C)c3c(Cl)nc(C)nc32)c(C)c1
inactive: CRL-7250 -11.1% | HaCat [1] | KB-3-1 -3.82% | NIH3T3 -6% | HACAT [2]

C/C=C(/C=C(C)/C=C/C=C/C=C(\C)C(=O)C12OC1C(O)(CCO)NC2=O)C(=O)OC (stereo not given)
inactive: CRL-7250 -6.59% | HaCat [1] | KB-3-1 | NIH3T3 -1.05% | HACAT [2] inactive [at 17.4 µM]

CC12CCC3C1C(c1c(cc(O)c(C(=O)c4ccccc4)c1O)O2)C3(C)C (stereo not given)
inactive: CRL-7250 3.27% | HaCat [1] | KB-3-1 -20.8% | NIH3T3 -2.16% | HACAT [2]
